Test results from PubChem BioAssay AID1159580 (chemical genetic matrix, 2015).
In all, about 5,500 compounds went through this assay and about 2,000 (36%) were called active. Not shown: some 18% with an inconclusive outcome. Cut-off read from the data, not from the text of the source: active = normalized growth mostly below about 0.91 (no sharp cut-off); inconclusive = no clear call, values can overlap the other calls; inactive = mostly above about 0.92. The list shows a part of the results.

Assay: chemical genetic growth profiling, strain panel (AID 1159580);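 note: tested at 20 µM; growth read once vehicle control cultures reached saturation at 30 °C; 1 = growth at the plate median or of vehicle wells; lower values mean less growth of the strain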
Settings: growth OD
[1] = S. cerevisiae deletion strains, locus YAL013W, strain DEP1, active compounds read low
[2] = S. cerevisiae deletion strains, locus YBR229C, strain ROT2, active compounds read low
[3] = S. cerevisiae deletion strains, locus YDL101C, strain DUN1, active compounds read low
[4] = S. cerevisiae deletion strains, locus YDR150W, strain NUM1, active compounds read low
[5] = S. cerevisiae deletion strains, locus YEL061C, strain CIN8, active compounds read low
[6] = S. cerevisiae deletion strains, locus YGR078C, strain PAC10, active compounds read low
[7] = S. cerevisiae deletion strains, locus YHR030C, strain SLT2, active compounds read low
[8] = S. cerevisiae deletion strains, locus YHR087W, strain rtc3, active compounds read low
[9] = S. cerevisiae deletion strains, locus YJL187C, strain SWE1, active compounds read low
[10] = S. cerevisiae deletion strains, locus YJR043C, strain POL32, active compounds read low
[11] = S. cerevisiae deletion strains, locus YJR075W, strain HOC1, active compounds read low
[12] = S. cerevisiae deletion strains, locus YKL190W, strain CNB1, active compounds read low
[13] = S. cerevisiae deletion strains, locus YLR039C, strain RIC1, active compounds read low
[14] = S. cerevisiae deletion strains, locus YLR058C, strain SHM2 (second series), active compounds read low
[15] = S. cerevisiae deletion strains, locus YLR085C, strain ARP6, active compounds read low
[16] = S. cerevisiae deletion strains, locus YLR262C, strain YPT6, active compounds read low
[17] = S. cerevisiae deletion strains, locus YML094W, strain GIM5, active compounds read low
[18] = S. cerevisiae deletion strains, locus YMR219W, strain ESC1, active compounds read low
[19] = S. cerevisiae deletion strains, locus YMR263W, strain SAP30, active compounds read low
[20] = S. cerevisiae deletion strains, locus YMR307W, strain GAS1, active compounds read low
[21] = S. cerevisiae deletion strains, locus YNL128W, strain TEP1, active compounds read low
[22] = S. cerevisiae deletion strains, locus YNL153C, strain GIM3, active compounds read low
[23] = S. cerevisiae deletion strains, locus YNL298W, strain CLA4 (second series), active compounds read low
[24] = S. cerevisiae deletion strains, locus YNL322C, strain KRE1, active compounds read low
[25] = S. cerevisiae deletion strains, locus YNR030W, strain Alg12, active compounds read low
[26] = S. cerevisiae deletion strains, locus YPL055C, strain LGE1, active compounds read low
[27] = S. cerevisiae deletion strains, locus YPL241C, strain CIN2, active compounds read low
[28] = S. cerevisiae deletion strains, locus YPR135W, strain CTF4, active compounds read low
[29] = S. cerevisiae strains, strain wild type, active compounds read low
[30] = S. cerevisiae deletion strains, locus YAL040C, strain CLN3, active compounds read low
[31] = S. cerevisiae deletion strains, locus YCL061C, strain MRC1 (second series), active compounds read low
[32] = S. cerevisiae deletion strains, locus YDR363W, strain ESC2, active compounds read low
[33] = S. cerevisiae deletion strains, locus YER002W, strain NOP16, active compounds read low
[34] = S. cerevisiae deletion strains, locus YNL175C, strain NOP13, active compounds read low
[35] = S. cerevisiae deletion strains, locus YNL197C, strain WHI3, active compounds read low
[36] = S. cerevisiae deletion strains, locus YNL224C, strain SQS1, active compounds read low
[37] = S. cerevisiae deletion strains, locus YOR083W, strain WHI5 (second series), active compounds read low

Measured: normalized growth

O=C1c2cccc3c([N+](=O)[O-])ccc(c23)C(=O)N1Cc1ccco1
active: [1] 0.81 | S. cerevisiae deletion strains, locus YCL061C, strain MRC1, active compounds read low 0.896 | [3] 0.873 | [4] 0.763 | [5] 0.909 | [6] 0.879 | [7] 0.321 | [10] 0.791 | [15] 0.341 | [17] 0.797 | [19] 0.796 | [22] 0.899 | [23] 0.753 | [25] 0.559 | [26] 0.628 | [27] 0.634 | [28] 0.382
inactive: [2] 0.94 | [8] 0.974 | [9] 0.995 | [11] 0.97 | [12] 0.934 | [13] 0.852 | [14] 0.972 | [16] 0.815 | [18] 0.98 | [20] 0.739 | [21] 0.958 | [24] 0.997 | [29] 0.935

O=C1c2cccc3cc([N+](=O)[O-])cc(c23)C(=O)N1CCO
inactive: [1] 0.992 | [2] 1.02 | [3] 0.974 | [4] 0.995 | [5] 1.01 | [6] 0.988 | [7] 1.04 | [8] 1.02 | [9] 0.984 | [10] 0.995 | [11] 1.02 | [12] 1.02 | [13] 1.03 | [14] 1.01 | [15] 0.908 | [16] 1.05 | [17] 0.976 | [18] 1.01 | [19] 0.984 | [21] 1 | [22] 1.02 | [23] 0.975 | [24] 1.01 | [25] 0.985 | [26] 0.991 | [27] 1.01 | [28] 0.89 | [29] 1.01

Cc1nc2c([nH]1)c(=O)n(C)c(=O)n2Cc1ccco1
inactive: [1] 1.04 | [30] 1 | [31] 1.01 | [4] 1 | [32] 1.03 | [33] 0.998 | [20] 1.02 | [34] 1.01 | [35] 1.01 | [36] 0.995 | [24] 1.02 | [37] 1.05 | [26] 1.01

CC1/C(=N\O)C[C@@H]2C[C@H]1C2(C)C (some centres undefined)
inactive: [1] 1.01 | S. cerevisiae deletion strains, locus YBR021W, strain FUR4, active compounds read low 1.01 | [2] 1.01 | S. cerevisiae deletion strains, locus YCL029C, strain bik1, active compounds read low 0.994 | S. cerevisiae deletion strains, locus YDL035C, strain GPR1, active compounds read low 0.993 | S. cerevisiae deletion strains, locus YDL074C, strain BRE1, active compounds read low 1.04 | [3] 1.02 | S. cerevisiae deletion strains, locus YDL134C, strain PPH21, active compounds read low 1.01 | S. cerevisiae deletion strains, locus YDL185W, strain tfp1, active compounds read low 1.02 | S. cerevisiae deletion strains, locus YDL192W, strain arf1, active compounds read low 1.03 | S. cerevisiae deletion strains, locus YDR101C, strain arx1, active compounds read low 0.981 | S. cerevisiae deletion strains, locus YDR162C, strain NBP2, active compounds read low 1.02 | S. cerevisiae deletion strains, locus YDR318W, strain mcm21, active compounds read low 1.04 | S. cerevisiae deletion strains, locus YDR388W, active compounds read low 1.02 | S. cerevisiae deletion strains, locus YDR502C, strain sam2, active compounds read low 1.02 | S. cerevisiae deletion strains, locus YER110C, active compounds read low 1.01 | S. cerevisiae deletion strains, locus YER155C, strain BEM2, active compounds read low 1.01 | S. cerevisiae deletion strains, locus YER167W, strain BCK2, active compounds read low 1.01 | S. cerevisiae deletion strains, locus YGL078C, strain dbp3, active compounds read low 1.02 | S. cerevisiae deletion strains, locus YGL086W, strain mad1, active compounds read low 0.999 | S. cerevisiae deletion strains, locus YGL248W, strain PDE1, active compounds read low 1.03 | [6] 1.03 | S. cerevisiae deletion strains, locus YGR135W, strain pre9, active compounds read low 1.04 | S. cerevisiae deletion strains, locus YGR252W, strain gcn5, active compounds read low 1.01 | [7] 1.03 | S. cerevisiae deletion strains, locus YHR079C, strain IRE1 (second series), active compounds read low 1.03 | S. cerevisiae deletion strains, locus YHR079C, strain IRE1, active compounds read low 1.04 | S. cerevisiae deletion strains, locus YHR094C, strain hxt1, active compounds read low 1.01 | S. cerevisiae deletion strains, locus YHR129C, strain ARP1, active compounds read low 1.01 | S. cerevisiae deletion strains, locus YHR200W, strain rpn10, active compounds read low 1.03 | S. cerevisiae deletion strains, locus YIL066C, strain RNR3, active compounds read low 1.01 | S. cerevisiae deletion strains, locus YIL073C, strain SPO22, active compounds read low 1.05 | S. cerevisiae deletion strains, locus YIL125W, strain kgd1, active compounds read low 1.02 | S. cerevisiae deletion strains, locus YIR030C, strain dcg1, active compounds read low 1.02 | S. cerevisiae deletion strains, locus YJL095W, strain BCK1, active compounds read low 1.04 | S. cerevisiae deletion strains, locus YJL134W, strain LCB3, active compounds read low 1.02 | S. cerevisiae deletion strains, locus YJL168C, strain set2, active compounds read low 1.01 | S. cerevisiae deletion strains, locus YJL187C, strain SWE1 (second series), active compounds read low 1.03 | [10] 0.994 | S. cerevisiae deletion strains, locus YJR066W, strain TOR1, active compounds read low 0.95 | [11] 1.03 | S. cerevisiae deletion strains, locus YKL009W, strain mrt4, active compounds read low 0.995 | S. cerevisiae deletion strains, locus YKL068W, active compounds read low 1.02 | S. cerevisiae deletion strains, locus YKL085W, strain MDH1 (second series), active compounds read low 1.02 | S. cerevisiae deletion strains, locus YKL085W, strain MDH1, active compounds read low 1.02 | [12] 1.01 | S. cerevisiae deletion strains, locus YKR001C, strain vps1, active compounds read low 1.05 | [13] 1.09 | S. cerevisiae deletion strains, locus YLR058C, strain SHM2, active compounds read low 1.02 | S. cerevisiae deletion strains, locus YLR102C, strain apc9, active compounds read low 1.05 | S. cerevisiae deletion strains, locus YLR113W, strain HOG1, active compounds read low 1.05 | [16] 1.1 | S. cerevisiae deletion strains, locus YLR268W, strain sec22, active compounds read low 1.02 | S. cerevisiae deletion strains, locus YLR371W, strain rom2, active compounds read low 1.04 | S. cerevisiae deletion strains, locus YLR418C, strain cdc73, active compounds read low 1.06 | S. cerevisiae deletion strains, locus YML016C, strain PPZ1, active compounds read low 1.02 | S. cerevisiae deletion strains, locus YML032C, strain rad52, active compounds read low 1.02 | S. cerevisiae deletion strains, locus YML124C, strain tub3, active compounds read low 1.01 | S. cerevisiae deletion strains, locus YMR078C, strain ctf18, active compounds read low 1.03 | S. cerevisiae deletion strains, locus YMR223W, strain ubp8, active compounds read low 1.02 | [20] 1.06 | S. cerevisiae deletion strains, locus YNL067W, strain RPL9B, active compounds read low 1.02 | S. cerevisiae deletion strains, locus YNL183C, strain NPR1, active compounds read low 0.951 | S. cerevisiae deletion strains, locus YNL233W, strain BNI4, active compounds read low 1.03 | S. cerevisiae deletion strains, locus YNL250W, strain rad50, active compounds read low 1.05 | S. cerevisiae deletion strains, locus YNL271C, strain bni1, active compounds read low 1.02 | S. cerevisiae deletion strains, locus YNL298W, strain CLA4, active compounds read low 1.02 | S. cerevisiae deletion strains, locus YNL307C, strain MCK1, active compounds read low 1.01 | S. cerevisiae deletion strains, locus YNR052C, strain pop2, active compounds read low 1.03 | S. cerevisiae deletion strains, locus YOL012C, strain htz1 1.25 | S. cerevisiae deletion strains, locus YOL147C, strain pex11, active compounds read low 1.01 | S. cerevisiae deletion strains, locus YOR061W, strain CKA2, active compounds read low 1.02 | S. cerevisiae deletion strains, locus YOR069W, strain VPS5, active compounds read low 1.01 | S. cerevisiae deletion strains, locus YOR136W, strain idh2, active compounds read low 1 | S. cerevisiae deletion strains, locus YOR144C, strain elg1, active compounds read low 1.01 | S. cerevisiae deletion strains, locus YOR184W, strain ser1, active compounds read low 0.926 | S. cerevisiae deletion strains, locus YOR231W, strain MKK1, active compounds read low 1.02 | S. cerevisiae deletion strains, locus YOR316C, strain cot1, active compounds read low 1.03 | S. cerevisiae deletion strains, locus YPL256C, strain CLN2, active compounds read low 1.05 | S. cerevisiae deletion strains, locus YPR119W, strain clb2, active compounds read low 1.03 | S. cerevisiae deletion strains, locus YPR141C, strain kar3, active compounds read low 1.02 | S. cerevisiae deletion strains, locus YPR163C, strain tif3, active compounds read low 1.03 | S. cerevisiae deletion strains, locus YPR167C, strain met16, active compounds read low 1.03 | S. cerevisiae deletion strains, strain wtn01, active compounds read low 0.995

C[C@@H](NCCc1ccc(O)cc1)[C@@H](O)c1ccc(O)cc1
inactive: [30] 0.986 | [31] 0.989 | [4] 1.01 | [32] 0.991 | [33] 0.992 | S. cerevisiae deletion strains, locus YGR229C, strain SMI1, active compounds read low 0.99 | [11] 0.993 | [19] 0.986 | [20] 1.02 | [21] 0.994 | [22] 1.03 | [34] 0.999 | [35] 0.992 | [36] 0.991 | [24] 0.974 | [37] 1 | [26] 0.995

CC(=O)NCCc1ccc(O)c(O)c1
inactive: [1] 1.03 | [30] 1.01 | [32] 1.05 | [33] 1 | [11] 1.02 | [21] 0.999 | [22] 0.986 | [34] 1.01 | [35] 1.01 | [36] 0.998 | [37] 1.02 | [27] 1.01
